Results as given in PubChem BioAssay AID624396 (The Scripps Research Institute Molecular Screening Center, 2012).
Calls of active or inactive are those of the source.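 Rule for the calls: active = over 15% of cells apoptotic at 25 µM, or half-maximal dose of 10 µM or lower; inactive = the rest.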

Tested on: MCL1 1780
Assay: apoptosis induction in cancer cell lines, late-stage follow-up, mechanism study for MCL1-BIM inhibitor project, imaging, DAPI staining, cell line panel, probe (AID 624396)
Details: DAPI nuclear morphology, at 25 µM, active compounds read high

Structure (SMILES): CCN1CCN(C(c2ccc(C(F)(F)F)cc2)c2ccc3cccnc3c2O)CC1 (stereo unspecified)
- apoptosis: 99% (active)
